For orientation: viability means a read-out of living cells in per cent, often relative to untreated cells.

Hit rate of the full screen: of about 2,300 compounds, about 790 (34%) were called active. Some of the results follow. Measured potencies and affinities stand elsewhere. A number with no mark means an inactive call. The rule behind the calls is not given here.

The test can be described thus: THP-1 cell cytotoxicity, dose response, cytotoxicity control for non-replicating M. tuberculosis project (AID 489025). The following applies: THP-1 cell viability; series mostly up to 40 µM; viability: at the top concentration.
On to `CCNC(=O)COC(=O)c1ccc(-c2nc3ccccc3s2)s1`, for which the “viability” value is 111%.
For the compound `CCSc1ncc(/C=N/Nc2ccc(Cl)cc2)n1C`, the “viability” value was 80.5%.
`Cc1ccc(NC(=O)COC(=O)C2=COCCO2)c([N+](=O)[O-])c1`: the “viability” value was 114%.
As for `Cc1c(NC(=O)c2coc(=O)c(Br)c2)c(=O)n(-c2ccccc2)n1C`, the “viability” value was 117%.
For `CCOC(=O)C(=O)NC12CC3CC(CC(C3)C1)C2`, the “viability” value is 101%.
Take `O=C(NCCC1CCCC1)c1cccs1`: the “viability” value was 93.2%.
In the case of `C/C(=N\NC(=O)c1cccs1)c1ccc2c(c1)OCO2`, the “viability” value is 88.5%.
Take `O=C(COC(=O)c1ccc(Br)o1)Nc1ncc([N+](=O)[O-])s1`: the “viability” value was 95.2%.
Take `O=C(CCS(=O)(=O)Cc1ccccc1)Nc1ncc([N+](=O)[O-])s1`: the “viability” value is 87.1%.
Next, `CCC(=O)c1ccc(OCC(=O)OCC(=O)N2CCc3ccccc3C2)cc1`: 114%; `O=C(OCC(=O)N1CCc2ccccc21)c1ccc([N+](=O)[O-])cc1`: 123%; `COC(=O)COc1ccc2cc(-c3ccc(OC)cc3)c(=O)oc2c1`: 127%.
For the compound `O=C(NCc1ccc(F)cc1)c1ccc(Br)o1`, the “viability” value is 123%.
Next, `COc1ccc(NC(=O)c2ccc(-c3ccc([N+](=O)[O-])cc3)o2)cc1OC`: 81.5%; `Cc1cccc(NCCC(=O)c2ccc([N+](=O)[O-])cc2)c1C`: 102%; `Cc1ccc(CCC(=O)Nc2ccc(C)c(C)c2)o1`: 118%.
Next, `Cc1cccc(NC(=O)c2n[nH]c([N+](=O)[O-])c2Br)c1C`: 104%.
Next, `O=C(Nc1ccc([N+](=O)[O-])cc1)c1ccc(Cn2cc([N+](=O)[O-])cn2)cc1`: 73.7%; `O=C(NCc1ccc(Cl)cc1)c1n[nH]c([N+](=O)[O-])c1Cl`: 116%; `CCC1CCc2sc(C(=O)NCC3CCCO3)cc2C1` (stereo not given): 75.8%.
Consider `CN1CCN(c2c(F)cc3c(=O)c(C(=O)O)cn4c3c2SCC4)CC1`, for which the “viability” value is 100%.
Turning to `Cc1cc(C=C2C(=O)N(C)C(=S)N(C)C2=O)c(C)n1-c1cccnc1`, the “viability” value was 77%.
Turning to `Cc1cccc(NC(=O)COC(=O)CCc2c[nH]c3ccccc23)c1C`, the “viability” value is 117%.
Consider `CC(=O)c1ccc(-c2nnc(CCC(=O)N(C)Cc3cccc4cnccc34)o2)s1`, for which the “viability” value is 89.4%.
For `CN1C(=O)CC(Sc2ccccc2C(=O)O)C1=O` (stereo not given), the “viability” value was 132%.
As for `O=C(COC(=O)c1ccc(Cl)s1)c1ccc[nH]1`, the “viability” value was 101%.
Regarding `COC(=O)[C@H](CC(C)C)NC(=O)NCCC1=CCCCC1`, the “viability” value was 120%.
For `CCn1nnc(NC(=O)COc2ccc(C3CCCCC3)cc2)n1`, the “viability” value is 82.2%.
Regarding `COc1ccccc1NC(=O)C(=O)/C=C(\O)c1ccccc1`, the “viability” value was 82.8%.
For `CCn1nnc(NC(=O)c2ccc(-c3ccc(Cl)cc3)o2)n1`, the “viability” value was 98.2%.
As to `CC1CC(C)CN(C(=O)COC(=O)c2ccc([N+](=O)[O-])o2)C1` (stereo not given), the “viability” value was 93.8%.
`CC12CN3CC(C)(CN(C1)C3c1ccc([N+](=O)[O-])o1)C2` (stereo not given): the “viability” value was 109%.
Next, `COc1ccccc1CCNC(=O)c1ccc(C)o1`: 87.9%; `COc1ccc(OCCCC(=O)Nc2ccc(N3CCOCC3)cc2)cc1`: 116%.
For the compound `CCOC(=O)CCNC(=O)c1ccc2nc(C3CCCCC3)oc2c1`, the “viability” value is 104%.
`Cc1[nH][nH]c(=O)c1C(c1ccc(-c2ccc(F)cc2)o1)c1c(C)[nH][nH]c1=O`: the “viability” value is 96.8%.
Next, `CC(C)(C)OC(=O)NCCC(=O)Oc1ccc2ccc(=O)oc2c1`: 89.2%.
Next, `Cc1noc(C)c1COc1ccc(C(=O)Nc2ccccn2)cc1`: 91.7%.
As to `Cc1ccc(C)c(-c2nnc(NC(=O)COc3ccccc3)o2)c1`, the “viability” value is 77.5%.
For the compound `COCCn1c(C)cc(C(=O)COC(=O)c2ccc([N+](=O)[O-])o2)c1C`, the “viability” value is 118%.
In the case of `Cc1cc(C)c(C(=O)COC(=O)c2ccc([N+](=O)[O-])o2)cc1C`, the “viability” value is 115%.
As to `Cc1ccc(C)c(-c2nnc(NC(=O)C3=COCCO3)o2)c1`, the “viability” value is 83%.
Take `O=C(Nc1ccccc1F)c1ccc(CSc2ccccc2)o1`: the “viability” value was 89.5%.
For `O=C1NN(c2ccccc2)C(=O)/C1=C/c1ccc(Sc2ccc(Cl)cc2)o1`, the “viability” value is 79%.
For `COc1ccc(-c2nnn(Cc3ccccc3)n2)cc1`, the “viability” value was 103%.
Take `NC(=O)c1cccnc1Nc1cccc(F)c1`: the “viability” value was 104%.
Take `COCCCC1CCN(Cc2nc(-c3ccccc3)no2)CC1`: the “viability” value is 104%.
As for `CCCCNC(=O)COC(=O)c1cc(Br)ccc1Cl`, the “viability” value was 118%.
The value for `CC1COC(=O)C(NNc2ccc(Cl)c(Cl)c2)=N1` (stereo not given) was 115%; that for `S=c1c2c(nc3nc[nH]n13)CCC2` was 102%; that for `O=C(Cc1ccc(Cl)cc1)OCC(=O)c1ccc[nH]1` was 111%.
With `Cc1cccc(OC(=O)c2sc3ncn(C)c(=O)c3c2C)c1`, the “viability” value is 84.2%.
Regarding `O=C(c1ccc([N+](=O)[O-])o1)N1CCN(Cc2ccccc2)CC1`, the “viability” value is 78.6%.
With `Cc1ccccc1NC(=O)c1nc[nH]c1C(=O)NCc1ccccc1`, the “viability” value was 91.3%.
Consider `O=[N+]([O-])c1ccc(CN2CCN(c3ccc(Cl)cc3)CC2)o1`, for which the “viability” value is 108%.
`Cc1cccc(CC(=O)NCC2CCCCC2)c1`: the “viability” value is 110%.
For `COc1ccc2c(c1)C(=C(C#N)C#N)C(=O)N2CCc1ccccc1`, the “viability” value is 91.1%.
Next, `CSc1nc2ccc(NC(=O)C3CC(=O)N(Cc4ccccc4)C3)cc2s1` (stereo not given): 107%; `O=C(CCC1CCCCC1)NCc1cccs1`: 105%; `CCc1ccc(OCC(=O)c2c(O)c3ccccc3oc2=O)cc1`: 116%.
In the case of `CCCn1nnc(NC(=O)COc2ccc(CC)cc2)n1`, the “viability” value was 109%.
On to `COc1cc(/C=N/Nc2ccc(Cl)c(C(=O)O)c2)ccc1OC(=O)c1cccs1`, for which the “viability” value is 116%.
On to `COc1ccc(-c2nc(C=O)cs2)cc1`, for which the “viability” value is 78%.
On to `Cc1cc(Br)ccc1OCCCCN1CCC(C)CC1`, for which the “viability” value was 81%.
Turning to `CCOC(=O)COc1cc([N+](=O)[O-])cc2cccnc12`, the “viability” value was 115%.
Next, `CCOC(=O)COc1ccc2c3c(c(=O)oc2c1C)CCC3`: 112%.
In the case of `O=Cc1c(NCc2ccco2)nc2ccccn2c1=O`, the “viability” value was 90.6%.
Next, `O=C(NCc1ccco1)c1nc2ccccc2s1`: 98.7%; `O=C(c1nnc(-c2ccc(Cl)cc2)o1)C1CCCC1`: 106%; `CC1(c2nnc(Cc3ccccc3)o2)CC(c2ccccc2[N+](=O)[O-])=NO1` (stereo not given): 96.1%.
Turning to `CCc1nnc(N/N=C/c2ccc(-c3ccc([N+](=O)[O-])cc3)o2)n1N`, the “viability” value was 110%.
The value for `CCCCCCCC(=O)N/N=C/c1ccc([N+](=O)[O-])o1` was 106%; that for `COC(=O)c1cccc(NC(=O)COc2cccc([N+](=O)[O-])c2)c1` was 109%.
For `O=C(CCNc1cccc(F)c1)c1cccc([N+](=O)[O-])c1`, the “viability” value is 110%.
The value for `CC1Cc2ccccc2N1C(=O)COC(=O)c1ccc(Cl)nc1` (stereo not given) was 84.6%.
